# Experimental data taken from PubChem BioAssay.
# Active and inactive are the calls of the source.
# Experiments:
# [1] = binders of probe aFSTL3 on microarray, primary screen, stem cell growth factor project, biochemical, small-molecule microarray, fluorescence 635/667 (AID 1064); settings: higher = more signal;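 further: measures binding of the biotinylated anti-FSTL3 antibody to printed compounds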
# [2] = binders from COS7 lysate, DM2A8 probe, primary screen, torsin A project, cell lysate, small-molecule microarray, fluorescence 635/667 (AID 1065); settings: higher = more signal, COS7 lysate expressing mutant human TOR1A
# [3] = binders of probe aFGF2 on microarray, primary screen, stem cell growth factor project, biochemical, small-molecule microarray, fluorescence 635/667 (AID 1067); settings: higher = more signal;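 further: measures binding of biotinylated aFGF2 protein to printed compounds on slides; z-score merges feature fluorescence and signal-to-noise across triplicate slides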
# [4] = binders of probe aFGF10 on microarray, primary screen, stem cell growth factor project, biochemical, small-molecule microarray, fluorescence 635/667 (AID 1071); settings: higher = more signal;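 further: score merges 667 nm spot intensity and signal to noise from triplicate slides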
# [5] = molecular target: Neurogenic locus notch homolog protein 2 (Homo sapiens) (UniProt Q04721); assay: Notch2 binders on small-molecule microarrays, primary screen, biochemical, small-molecule microarray, 635 nm fluorescence, stem cell growth factors (AID 1073); settings: Notch2 binding, higher = more signal
# Chain of Neurogenic locus notch homolog protein 2 (Homo sapiens) (Q04721 whole entry, looked up, canonical isoform): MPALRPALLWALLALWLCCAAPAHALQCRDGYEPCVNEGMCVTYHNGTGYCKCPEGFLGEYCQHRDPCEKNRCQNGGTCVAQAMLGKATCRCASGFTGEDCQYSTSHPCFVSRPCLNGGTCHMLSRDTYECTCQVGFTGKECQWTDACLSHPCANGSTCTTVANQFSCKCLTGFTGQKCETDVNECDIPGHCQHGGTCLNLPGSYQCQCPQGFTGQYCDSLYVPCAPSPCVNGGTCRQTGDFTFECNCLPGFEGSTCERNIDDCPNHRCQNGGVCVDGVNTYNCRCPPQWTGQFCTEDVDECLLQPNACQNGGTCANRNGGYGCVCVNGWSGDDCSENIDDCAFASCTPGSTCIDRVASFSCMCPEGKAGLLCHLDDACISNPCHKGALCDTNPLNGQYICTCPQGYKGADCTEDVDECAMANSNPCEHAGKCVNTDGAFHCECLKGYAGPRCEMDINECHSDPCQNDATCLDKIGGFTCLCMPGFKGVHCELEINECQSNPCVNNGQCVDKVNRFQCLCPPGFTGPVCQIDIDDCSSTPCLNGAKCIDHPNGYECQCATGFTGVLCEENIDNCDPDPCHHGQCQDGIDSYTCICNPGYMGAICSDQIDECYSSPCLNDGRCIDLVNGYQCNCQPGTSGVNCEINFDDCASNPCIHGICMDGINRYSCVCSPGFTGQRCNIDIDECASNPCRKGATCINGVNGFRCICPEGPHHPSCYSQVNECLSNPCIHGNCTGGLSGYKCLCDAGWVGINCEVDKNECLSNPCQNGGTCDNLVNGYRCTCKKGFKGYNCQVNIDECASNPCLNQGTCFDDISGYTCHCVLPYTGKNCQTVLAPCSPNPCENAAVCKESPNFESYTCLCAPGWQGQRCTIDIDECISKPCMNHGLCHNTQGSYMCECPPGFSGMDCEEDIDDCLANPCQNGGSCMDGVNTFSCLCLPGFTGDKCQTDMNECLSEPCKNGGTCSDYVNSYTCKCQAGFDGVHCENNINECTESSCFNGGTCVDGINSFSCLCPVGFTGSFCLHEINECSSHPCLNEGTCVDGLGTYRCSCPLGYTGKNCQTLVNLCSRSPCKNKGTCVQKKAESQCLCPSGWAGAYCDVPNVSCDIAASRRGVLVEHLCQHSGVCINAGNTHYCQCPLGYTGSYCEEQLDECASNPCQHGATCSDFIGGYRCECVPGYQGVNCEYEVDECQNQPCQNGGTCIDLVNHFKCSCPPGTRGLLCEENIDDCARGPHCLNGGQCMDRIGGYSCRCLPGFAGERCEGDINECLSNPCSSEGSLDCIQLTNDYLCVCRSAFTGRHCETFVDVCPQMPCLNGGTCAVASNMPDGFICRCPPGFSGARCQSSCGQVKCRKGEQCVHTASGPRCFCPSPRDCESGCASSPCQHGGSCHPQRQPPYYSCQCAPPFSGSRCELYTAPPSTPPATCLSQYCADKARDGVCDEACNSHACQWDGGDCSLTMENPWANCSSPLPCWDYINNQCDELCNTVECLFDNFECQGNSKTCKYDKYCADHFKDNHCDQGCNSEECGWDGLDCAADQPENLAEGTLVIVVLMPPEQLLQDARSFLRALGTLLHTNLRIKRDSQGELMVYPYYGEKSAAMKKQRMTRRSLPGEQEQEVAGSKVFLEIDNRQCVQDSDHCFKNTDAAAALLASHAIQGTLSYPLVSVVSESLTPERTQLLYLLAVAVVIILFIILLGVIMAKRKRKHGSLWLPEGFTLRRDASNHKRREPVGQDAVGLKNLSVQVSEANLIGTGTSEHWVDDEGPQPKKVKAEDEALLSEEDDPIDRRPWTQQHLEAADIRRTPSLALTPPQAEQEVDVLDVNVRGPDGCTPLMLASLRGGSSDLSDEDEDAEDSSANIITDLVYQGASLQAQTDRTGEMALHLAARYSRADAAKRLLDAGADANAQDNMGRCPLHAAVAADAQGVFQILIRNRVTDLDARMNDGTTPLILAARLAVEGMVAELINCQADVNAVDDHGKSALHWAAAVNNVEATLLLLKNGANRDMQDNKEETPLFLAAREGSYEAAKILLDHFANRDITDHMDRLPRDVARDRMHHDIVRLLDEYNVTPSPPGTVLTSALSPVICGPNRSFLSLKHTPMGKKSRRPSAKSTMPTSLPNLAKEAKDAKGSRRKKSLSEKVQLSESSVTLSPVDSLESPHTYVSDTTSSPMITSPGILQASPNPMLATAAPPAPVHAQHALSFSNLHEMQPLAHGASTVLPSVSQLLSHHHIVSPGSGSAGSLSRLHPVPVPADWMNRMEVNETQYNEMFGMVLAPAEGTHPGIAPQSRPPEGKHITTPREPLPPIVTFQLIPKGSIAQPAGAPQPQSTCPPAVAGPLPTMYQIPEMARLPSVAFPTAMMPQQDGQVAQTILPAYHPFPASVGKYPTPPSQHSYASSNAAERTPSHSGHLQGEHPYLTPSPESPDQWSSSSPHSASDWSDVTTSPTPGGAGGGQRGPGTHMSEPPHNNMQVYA
# [6] = molecular target: Pro-neuregulin-1, membrane-bound isoform (Homo sapiens) (UniProt Q02297); assay: NRG1 binders on small-molecule microarrays, primary screen, psychiatric disease protein project, biochemical, small-molecule microarray, fluorescence 635/667 (AID 1075); settings: NRG1 binding, 635 nm fluorescence, higher = more signal;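 further: score combines 667 nm spot fluorescence with signal to noise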
# Chain of Pro-neuregulin-1, membrane-bound isoform (Homo sapiens) (Q02297 whole entry, looked up, the tested form may be a part, canonical isoform): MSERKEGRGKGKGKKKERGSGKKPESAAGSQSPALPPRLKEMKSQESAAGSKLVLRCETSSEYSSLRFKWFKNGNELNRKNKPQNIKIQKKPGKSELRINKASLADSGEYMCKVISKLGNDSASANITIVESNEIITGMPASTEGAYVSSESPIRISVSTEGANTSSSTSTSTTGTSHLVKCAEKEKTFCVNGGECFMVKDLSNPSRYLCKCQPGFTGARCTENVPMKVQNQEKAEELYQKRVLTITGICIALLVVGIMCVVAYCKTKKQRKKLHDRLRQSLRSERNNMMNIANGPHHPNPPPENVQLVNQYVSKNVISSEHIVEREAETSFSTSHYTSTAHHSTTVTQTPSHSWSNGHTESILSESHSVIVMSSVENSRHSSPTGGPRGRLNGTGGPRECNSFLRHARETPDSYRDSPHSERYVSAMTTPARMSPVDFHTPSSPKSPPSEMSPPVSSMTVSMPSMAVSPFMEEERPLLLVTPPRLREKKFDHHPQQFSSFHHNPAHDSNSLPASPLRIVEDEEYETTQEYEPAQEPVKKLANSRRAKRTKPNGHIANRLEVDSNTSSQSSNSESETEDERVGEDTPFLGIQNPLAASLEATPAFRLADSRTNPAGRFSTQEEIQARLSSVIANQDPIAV
# [7] = test system: Neuregulin-1 EGF-like domain; assay: binders of neuregulin-1 EGF-like domain, primary screen, biochemical, small-molecule microarray, 635 nm fluorescence (AID 1081); settings: small-molecule microarray binding, higher = more signal;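 further: binding of the protein to compounds printed on small-molecule microarray slides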
# [8] = FRG1 promoter luciferase signal modulators, primary screen, FRG1 inhibition for FSHD, cell-based, C2C12 myotubes, firefly/Renilla luciferase, luminescence (AID 1084); settings: higher = more signal, called active from +8 up or from −8 down
# [9] = binders of probe aFST on microarray, primary screen, stem cell growth factor project, biochemical, small-molecule microarray, fluorescence 635/667 (AID 1086); settings: higher = more signal;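 further: score merges 667 nm fluorescence with signal-to-noise of each printed compound spot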
# [10] = binders of probe aHhip on microarray, primary screen, stem cell growth factor project, biochemical, small-molecule microarray, fluorescence 635/667 (AID 1087); settings: higher = more signal;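 further: score merges spot fluorescence at 667nm with spot signal to noise ratio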
# [11] = test system: PRMT1 (protein arginine N-methyltransferase 1); assay: PRMT1 binders on small-molecule microarrays, primary screen, biochemical, small-molecule microarray, 635 nm fluorescence (AID 1088); settings: small-molecule microarray binding, higher = more signal;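 further: binding of Prmt1 protein to compounds spotted on small-molecule microarray slides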
# [12] = yeast growth modulation, basal conditions, primary screen, YJM789 clinical isolate, OD600, 24 h (AID 1089);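 further: growth of clinical yeast isolate S. cerevisiae YJM 789 seeded 1000 cells per well; test concentration not given here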; settings: S. cerevisiae YJM789 growth, higher = more signal, called active from +8 up or from −8 down
# [13] = fission yeast growth modulation, primary screen, strain 972, OD600, 24 h, no modulator (AID 1090);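 further: basal condition with compound alone and no growth modifier present; test concentration not given here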; settings: S. pombe 972 growth, higher = more signal, called active from +8 up or from −8 down
# [14] = S. cerevisiae growth modulation with rapamycin, primary screen, strain BY4716, OD600, 96 h (AID 1091); settings: higher = more signal, called active from +8 up or from −8 down; further: test concentration not given here
# [15] = molecular target: Torsin-1A-interacting protein 2 (Homo sapiens) (UniProt Q8NFQ8); assay: LULL1 binders on small-molecule microarray, primary screen, cell lysate, human LULL1 lysate, 635/667 nm fluorescence (AID 1092); settings: hLULL1 lysate binding, 635 nm fluorescence, higher = more signal;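 further: probe is lysate of COS7 cells overexpressing human LULL1; score merges per-feature 667 nm fluorescence with signal-to-noise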
# Chain of Torsin-1A-interacting protein 2 (Homo sapiens) (Q8NFQ8 whole entry, looked up): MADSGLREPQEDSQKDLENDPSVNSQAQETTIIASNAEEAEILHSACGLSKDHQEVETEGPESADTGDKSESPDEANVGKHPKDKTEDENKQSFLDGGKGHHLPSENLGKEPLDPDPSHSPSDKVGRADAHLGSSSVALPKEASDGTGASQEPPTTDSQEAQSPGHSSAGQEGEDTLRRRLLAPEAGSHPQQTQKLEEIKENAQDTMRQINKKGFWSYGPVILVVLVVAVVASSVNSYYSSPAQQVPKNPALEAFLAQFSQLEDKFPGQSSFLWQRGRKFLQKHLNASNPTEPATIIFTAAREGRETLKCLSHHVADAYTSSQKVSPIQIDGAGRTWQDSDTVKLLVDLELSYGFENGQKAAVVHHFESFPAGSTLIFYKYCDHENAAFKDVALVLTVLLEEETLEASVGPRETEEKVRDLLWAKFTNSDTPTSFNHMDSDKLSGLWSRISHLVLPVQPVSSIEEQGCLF
# [16] = E. coli growth modulation, two-sided OD650, primary screen, E. coli filamentation project, strain DRC41, 24 h (AID 1093); settings: OD650, 24 h, higher = more signal, called active from +8 up or from −8 down;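 further: MC1000 strain lacking acrAB efflux and sulA so SOS filamentation is blocked; test concentration not given here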
# [17] = small-molecule microarray binders of probe aLefty2, primary screen, biochemical, biotinylated probe, 635/667 nm fluorescence (AID 1094); settings: higher = more signal;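 further: score merges spot fluorescence near 667 nm with spot signal-to-noise ratio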
# [18] = test system: Noggin (protein binding on small-molecule microarray); assay: Noggin binders on small-molecule microarray, primary screen, biochemical, 635/667 nm fluorescence (AID 1095); settings: 635 nm fluorescence, higher = more signal;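 further: score merges 667 nm feature fluorescence with signal to noise over triplicate slides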
# [19] = molecular target: Neurogenic locus notch homolog protein 3 (Homo sapiens) (UniProt Q9UM47); assay: NOTCH3 binders on small-molecule microarray, primary screen, biochemical, 635/667 nm fluorescence (AID 1096); settings: NOTCH3 binding, 635 nm fluorescence, higher = more signal
# [20] = small-molecule microarray binders of probe aEGFR, primary screen, biochemical, biotinylated probe, 635/667 nm fluorescence (AID 1097); settings: higher = more signal;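 further: probe is a biotinylated anti-EGFR antibody binding compounds printed on slides; score combines fluorescence near 667 nm and signal to noise of each spot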
SMILES,composite z-score [1],composite z-score [2],composite z-score [3],composite z-score [4],composite z-score [5],composite z-score [6],composite z-score [7],z-score [8],composite z-score [9],composite z-score [10],composite z-score [11],z-score [12],z-score [13],z-score [14],composite z-score [15],z-score [16],composite z-score [17],composite z-score [18],composite z-score [19],composite z-score [20]
C=C(COC)C(=O)CC[C@@H](OC(=O)c1cccnc1)c1ccccc1OCCO,0.403,1.66,-0.122,0.276,-0.427,0.754,0.655,0.0248 (inactive),0.327,0.0176,0.409,-0.587 (inactive),-1.7 (inactive),-0.369 (inactive),-0.135,0.0506 (inactive),0.0789,0.879,-0.302,-0.0828
[N-]=[N+]=NCc1ccccc1C[C@@]1(C(=O)N2CCCCC2)N=C(c2ccc(OCCCO)cc2)O[C@@H]1c1ccccc1CN=[N+]=[N-],0.319,1.42,0.0234,0.144,1.14,0.698,0.901,-3.69 (inactive),0.828,-0.177,1.28,-0.364 (inactive),0.78 (inactive),25.9 (active),2.46,0.76 (inactive),0.154,-0.147,0.278,-0.0833
CC(C)N1CC=CC23O[C@@H]4/C=C\CCCOC(=O)C4[C@H]2C(=O)N(CCCCCCO)[C@@H]3C1=O (stereo not given in full),0.59,0.525,-0.0924,0.716,-0.602,2.01,1.03,0.163 (inactive),-0.302,0.139,0.529,0.226 (inactive),-2.03 (inactive),-0.331 (inactive),3.18,2 (inactive),-0.121,-1.26,-0.112,-0.152
O=C1O[C@H](c2ccccc2)[C@H](c2ccccc2)N2[C@H]1[C@@H](C(=O)N1CCCCCCC1)[C@]1(C(=O)Nc3ccc(C#CC4(O)CCCCCC4)cc31)[C@H]2c1ccc(O)cc1,3.63,1.42,0.807,0.822,1.36,1.36,1.2,-2.46 (inactive),2.97,0.697,1.54,0.666 (inactive),0.73 (inactive),1.19 (inactive),3.97,0.408 (inactive),1.65,1.78,1.06,1.35
O=C1N(CCS(=O)(=O)c2ccccc2)Cc2ccccc2[C@@H]2OC(c3ccc(OCCCO)cc3)=N[C@]12CCS(=O)(=O)c1ccccc1,0.215,0.675,0.115,0.507,1.66,1.46,1.39,-2.06 (inactive),1.18,0.0053,1.53,2.61 (inactive),1.97 (inactive),6.29 (inactive),3.23,0.833 (inactive),0.338,1.06,1.02,0.266
COc1ccc(C(=O)Nc2cccc(CN3C(=O)[C@]4(O[C@H](CCn5cc([C@H](O)c6ccccc6)nn5)[C@@H]([Si](C)(C)c5ccc(OC)cc5)[C@@H]4C)c4ccccc43)c2)cc1,0.243,-0.505,-0.0709,0.266,-0.122,1.04,0.933,-0.454 (inactive),0.0644,-0.0618,0.682,-0.228 (inactive),-1.99 (inactive),0.678 (inactive),1.38,1.48 (inactive),-0.0674,0.383,0.889,-0.128
COc1ccc([Si](C)(C)[C@@H]2[C@@H](CCn3cc([C@H](O)c4ccccc4)nn3)O[C@]3(C(=O)N(c4ccccc4)c4ccccc43)[C@H]2C)cc1,-0.162,0.297,-0.0824,0.211,0.0701,0.336,0.75,-0.587 (inactive),-0.0029,-0.122,1.11,-0.613 (inactive),-0.101 (inactive),1.43 (inactive),0.986,1.15 (inactive),-0.0998,0.431,0.281,-0.0452
CC(CO)N1C(=O)[C@@H]2[C@H]3C(=O)OCC=C[C@H]3OC23C=CCN(c2ccc(Cl)cc2)C(=O)[C@@H]13 (stereo not given in full),1.22,-1.45,-0.19,-1.14,-1.68,-0.87,0.688,0.529 (inactive),-0.672,-0.169,-0.421,-0.686 (inactive),-0.244 (inactive),-0.404 (inactive),-0.391,0.612 (inactive),0,-2.26,-1.05,-0.297
[N-]=[N+]=NCc1ccccc1[C@@H]1OC(c2ccc(OCCCO)cc2)=N[C@]1(Cc1ccccc1)C(=O)NCCN1CCOCC1,0.32,0.0026,0.159,1.1,1.4,1.25,1.23,0.106 (inactive),1.09,-0.126,1.53,0.469 (inactive),0.75 (inactive),0.83 (inactive),2.92,1.11 (inactive),0.242,0.512,1.09,0.591
CCCCCCCCCCC(O)C1C=CC2C(=O)N(c3ccccc3)C(=O)C2N1Nc1ccccc1F (stereo not given),0.51,-0.165,-0.0647,0.183,-0.503,1.22,0.586,0.15 (inactive),-0.08,-0.185,0.545,0.536 (inactive),0.849 (inactive),1.62 (inactive),1.59,-1.47 (inactive),-0.0713,-1.47,-0.277,-0.0576
CN1C(=O)C2C=CC(C(O)c3cc(C(F)(F)F)cc(C(F)(F)F)c3)N(Nc3ccccc3)C2C1=O (stereo not given),-0.481,-0.229,-0.0656,0.05,0.245,0.862,1.25,0.715 (inactive),-0.106,-0.0994,0.237,-0.506 (inactive),-0.714 (inactive),-0.785 (inactive),3.85,-0.565 (inactive),-0.194,0.325,0.377,-0.155
